This is an account of results in PubChem BioAssay AID588477 (NMMLSC, 2011).

A number with no mark means an inactive call. Calls of active or inactive are those of the source.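 Rule for the calls: active = valid curve fit with half-effect dose at most 10 µM and total binding change across doses of 30 points or more; inactive = the rest.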

A short description of this test: inhibitors of Bodipy-GTP binding across eight GTPases, SAR follow-up, selectivity assay for Cdc42 probe extension project, biochemical, round 1 SAR, Mg buffer, multiplex flow cytometry (AID 588477). The following applies: GST-GTPase beads, Rac constitutively active; series mostly up to 100 µM; percent response (remaining binding): at the top concentration.
For `NS(=O)(=O)c1ccc(N2N=C(c3ccccc3)CC2c2ccccc2)cc1` (stereo not drawn), the “percent response (remaining binding)” value is 89.5%.

For `O=C(C#Cc1ccccc1)c1cccc([N+](=O)[O-])c1`, the molecule was called inactive.

With `COc1ccc(C2CC(c3ccccc3)=NN2c2ccc(S(N)(=O)=O)cc2)cc1` (stereo not drawn), the “percent response (remaining binding)” value is 87.9%.
